Bioassay records from PubChem.
Sampled rows, rich in hits. Any-hit rate of the full collection: about 3.2%.
CHT allo act – allosterically activates the human high affinity choline transporter. B-score at 10 µM. AID 488977. Q9GZV3. 0.49% of 310,000 active. CHT-expressing cells, membrane potential dye, choline EC20; hits give high values; LV-AA mutant CHT in HEK293 cells;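 active = initial fluorescence not abnormally high and integrated response B-score, plate-corrected, over 3 SD above library mean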
PHOSPHO1 block – inhibitors of human PHOSPHO1 phosphatase; Q8TCT1; recombinant PHOSPHO1, absorbance phosphatase assay; inhibition, % at 13.3 µM; 1.1% of 290,000 active; in the data active = inhibition above about 60%
HDAC3 inh – inhibitors of human histone deacetylase 3; O15379; recombinant HDAC3, fluorogenic peptide/trypsin coupled, fluorescence; inhibition, % at 8.3 µM; 0.15% of 320,000 active; in the data active = inhibition above about 26%, passing the limit was not always enough; inconclusive = no clear call, values can overlap the other calls
Target sequence (O15379 whole entry, looked up): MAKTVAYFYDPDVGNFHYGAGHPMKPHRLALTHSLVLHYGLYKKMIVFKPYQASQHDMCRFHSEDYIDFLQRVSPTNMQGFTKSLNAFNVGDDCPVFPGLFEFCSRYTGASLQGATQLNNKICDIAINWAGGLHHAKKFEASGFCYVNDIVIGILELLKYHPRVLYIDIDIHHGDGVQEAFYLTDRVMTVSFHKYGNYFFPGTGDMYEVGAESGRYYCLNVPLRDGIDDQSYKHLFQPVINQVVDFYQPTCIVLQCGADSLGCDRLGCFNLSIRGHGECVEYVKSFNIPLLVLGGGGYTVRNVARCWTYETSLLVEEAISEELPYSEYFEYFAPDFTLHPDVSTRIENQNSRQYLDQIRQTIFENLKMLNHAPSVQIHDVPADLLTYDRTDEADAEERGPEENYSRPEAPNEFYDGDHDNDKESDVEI
ANO1 activ – activates or potentiates the mouse TMEM16A chloride channel. B-score at 10 µM. AID 623877. HEK293 TMEM16A/YFP-H148Q/I152L, iodide quench fluorescence; hits give low values. 0.3% of 340,000 active. Q8BHY3;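 active = fluorescence-ratio B-score plate-corrected deviation score at least 3 library SD below zero, with starting fluorescence score within 5 deviations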;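 note: channel opened by trigger with iodide after compound preincubation; score built on the fluorescence ratio of max minus min over baseline; more negative score means more quench and so TMEM16A activation or potentiation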
ANO1 block – inhibitors of mouse TMEM16A calcium-activated chloride channel; Q8BHY3; HEK293 TMEM16A/YFP iodide influx fluorescence, ionomycin; normalized B-score (activity score, 25-100; higher = stronger inhibition) at 10 µM; 1.2% of 310,000 active;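 active = ratio plate-corrected score three or more library SD toward inhibition, starting fluorescence score within five deviations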;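 note: score derived from kinetic fluorescence span divided by baseline fluorescence per well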
CHT inh – human CHT choline transport inhibition; CHT-expressing cells, membrane potential dye, choline response; hits give low values; B-score at 10 µM; 0.86% of 310,000 active;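 active = B-score over 3 SD under the library average, and starting fluorescence ratio not unusually high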;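 note: choline stimulus applied at its EC90 after an EC20 pre-addition; B-score computed on integrated fluorescence ratio after choline addition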
TMEM16A reconf – re-confirmation of mouse TMEM16A chloride channel inhibitors; shares compounds with ANO1 block; HEK293 TMEM16A/YFP-H148Q, iodide quench fluorescence; ionomycin added to raise cell calcium; inhibition, % at 10 µM; 39% of 2,300 active; AID 652189;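 active = mean duplicate percent inhibition, scaled so buffer wells are 0 and the reference blocker 100, over three buffer SD above buffer mean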
TMEM16A Ca cntr – calcium mobilization counter-screen hit for TMEM16A inhibitor series | shares compounds with ANO1 block | TMEM16A/YFP HEK293, Fluo4 calcium mobilization | calcium response (% of ionomycin), % at 10 µM | 2% of 2,300 active | AID 652231;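 active = duplicate-averaged calcium signal over 20% of the ionomycin maximum, relative to buffer baseline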;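 note: each well's signal is peak minus trough fluorescence divided by its pre-addition baseline; 0% = buffer wells and 100% = ionomycin wells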
YFP-HEK293 quench – counter-screen for TMEM16A inhibitors: effect in parental YFP-HEK293 cells; shares compounds with ANO1 block; iodide YFP quench, ionomycin; YFP ratio F(max-min)/F0 at 10 µM; 2,300 tested, under 10 active; AID 652233;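 active = yellow fluorescent protein signal ratio exceeding the buffer control mean by over 5 SD of those controls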;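 note: ratio is mean of duplicate wells from kinetic YFP trace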
ClC-1 inh – selectivity of TMEM16A inhibitors: inhibition of rat ClC-1 chloride channel; 2,300 tested, under 10 active; AID 652236; CHO ClC-1-YFP, iodide influx fluorescence quench; iodide control reads 0, buffer control 100; ratio percent, % at 10 µM; shares compounds with ANO1 block;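 active = duplicate-mean ratio percent above the mean of iodide-only control wells, which defines zero, plus 5 of their SD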;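 note: higher percent means stronger block of ClC-1 iodide influx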
Starred values were filed as active, the others as inactive; i = inactive; u = inconclusive; x = no result shown.

SMILES | CHT allo act | PHOSPHO1 block | HDAC3 inh | ANO1 activ | ANO1 block | CHT inh | TMEM16A reconf | TMEM16A Ca cntr | YFP-HEK293 quench | ClC-1 inh
CCN(CC)c1ccc(/C=N/NC(=O)Cc2cccs2)c(O)c1 | i | -8.9 | 0.4 | i | i | i | x | x | x | x
CC(C)(C)c1ccc(OCc2ccc(C(=O)NCc3cccnc3)o2)cc1 | i | 3.5 | 11.8 | i | 100* | i | i | i | -1.07 | -15.5
CC(C)Nc1nc(NC(C)C)nc(N(C)N)n1 | i | -2.7 | 2.0 | i | i | i | x | x | x | x
Cc1ccc(S(=O)(=O)N(Cc2ccccc2)Cc2ccco2)cc1 | i | 14.1 | 5.6 | i | 100* | i | 28.0%* | i | -1.02 | -8.5
COc1cccc(C2C(C#N)=C(N)SC(c3ccccc3)C2[N+](=O)[O-])c1 (centres undefined) | i | 10.5 | 5.2 | i | i | i | x | x | x | x
O=C(O)Cn1cc(C(=S)N2CCOCC2)c2ccccc21 | i | 88.2* | 5.4 | i | 25* | i | i | i | -1.37 | -5.0
COc1ccc(-n2c(=O)cc(N3CCN(c4ccccc4F)CC3)[nH]c2=O)cc1 | i | 2.1 | -4.7 | i | 25* | i | i | i | -1 | -5.5
COc1cc(OC)c(OC)cc1/C=C1/Cc2ccccc2C1=O | i | 28.4 | -1.8 | i | i | i | i | 28.0%* | -0.981 | -2.5
CC(C)(C)c1ccc(-c2noc(CCC(=O)Nc3cccnc3)n2)cc1 | i | 26.1 | 6.8 | i | 100* | i | 18.0%* | i | -0.923 | -6.0
Cc1nc2ncnn2c(C)c1C/C=C/c1ccccc1 | i | 31.7 | 2.7 | i | i | i | x | x | x | x
Cc1ccccc1OCC(=O)N1N=C(C(F)(F)F)CC1(O)C(C)(C)C (centres undefined) | i | 1.1 | 11.3 | i | 25* | i | i | i | -1.06 | -4.0
COc1ccc(Cl)cc1NC(=O)CN(C)C1CCCCC1 | i | -31.3 | -4.5 | i | i | i | i | i | -1.04 | -10.0
Cc1nc2ccc(N=NC3=C(O)CCCC3=O)cc2s1 | i | 38.2 | -1.2 | i | i | i | i | i | -1.13 | -8.0
COC(=O)/C(=N/Nc1ccccc1)N1CCCc2ccccc21 | i | -2.4 | x | i | i | i | x | x | x | x
O=[N+]([O-])c1ccc(O)c(-c2nc(-c3ccccc3)c(-c3cccs3)[nH]2)c1 | i | 22.4 | -3.6 | i | 25* | i | 67.0%* | i | -0.899 | -9.5
CCN1C(=O)C(CC(=O)Nc2ccc(F)cc2)N(Cc2cccs2)C1=S (centres undefined) | i | 32.8 | -1.1 | i | i | i | x | x | x | x
O=C(Nc1nc(-c2ccc(F)cc2)cs1)C1CCN(C(=O)c2ccc(F)cc2)CC1 | i | x | 7.8 | i | 25* | i | 18.5%* | i | -1.08 | -16.5
C=CCN(CC=C)C(=O)Nc1cc(Cl)ccc1OC | i | -29.1 | 4.0 | i | 25* | i | i | i | -1.07 | -5.0
CC1=N/C(=C\c2ccc(OC(C)C)cc2)C(=O)N1c1ccc(C(=O)O)cc1 | i | 11.7 | 4.5 | i | i | i | x | x | x | x
